# Rows were chosen to be rich in hits. Some 2.9% of all compounds tested hit in one or more screens of this group.
# PTAP TSG101 blk – blocks PTAP/TSG101 interaction to inhibit HIV-1 budding | Q99816 | Fluorescence polarization, FITC-PTAP peptide / Tsg101 binding | AID 493005 | 340,000 tested, under 10 active | Potency, µM (series often up to 115 µM), without a hit: top-dose activity change, negative = inhibition, usual class: inhibitors; active = well fitted inhibition curve with a large enough effect in the main read-out, with a control signal flat, not every such curve was filed as active; inconclusive = small, poorly fitted or top-dose-only effect, or effect the other way, or a change in a side signal; inactive = no such curve, though single readings can be large or run the other way; also: potency is read from the fitted curve at half-maximal effect; % of control where 0% means no effect
#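 Compounds were pin-transferred onto Tsg101 binding domain (10 uM final) in HEPES pH 7.5 buffer, then FITC-PTAP peptide was added at 50 nM final. After 20 min at RT, polarization reported peptide displacement across a qHTS concentration series.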
# Mm-Cpn inhibitor – inhibitors of Methanococcus maripaludis chaperonin TRiC (MmCpn) | AID 504842 | Potency, µM (top dose mostly 76.9 µM), inactives show top-dose activity, negative = inhibition, actives largely listed as inhibitors | 330,000 tested, 0.031% active | purified Mm-Cpn ATPase, ADP Transcreener TR-FRET; active = well fitted inhibition curve with a large enough effect; inconclusive = small, poorly fitted or top-dose-only effect; also: potency is read from the fitted curve at half-maximal effect; % is scaled to controls: 0 for no effect and ±100 for the full control effect; nearly all actives have a fitted effect of over 80% in size
#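 Measured: ADP formation by purified Mm-CPN. Conditions: 25 nM protein, 10 uM ATP, Tris pH 7.4 with Mg2+, K+ and DTT, 37°C for 30 min. Detection: Transcreener HTRF after 30 min at room temperature.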
# Rango-impB inh – prevents formation of the Rango-importin beta complex | 340,000 tested, 0.031% active | Rango CFP/YFP FRET sensor + importin beta, 45 min | AID 540263 | Potency, µM (top dose mostly 92.2 µM), without a hit: at the highest dose inhibition of complex formation | Q14974;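 also: potency is read from the fitted curve at half-maximal effect; 0% = DMSO wells and 100% = buffer wells lacking importin beta; nearly all actives have a fitted effect of over 15% in size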
# Target sequence (Q14974 whole entry, looked up): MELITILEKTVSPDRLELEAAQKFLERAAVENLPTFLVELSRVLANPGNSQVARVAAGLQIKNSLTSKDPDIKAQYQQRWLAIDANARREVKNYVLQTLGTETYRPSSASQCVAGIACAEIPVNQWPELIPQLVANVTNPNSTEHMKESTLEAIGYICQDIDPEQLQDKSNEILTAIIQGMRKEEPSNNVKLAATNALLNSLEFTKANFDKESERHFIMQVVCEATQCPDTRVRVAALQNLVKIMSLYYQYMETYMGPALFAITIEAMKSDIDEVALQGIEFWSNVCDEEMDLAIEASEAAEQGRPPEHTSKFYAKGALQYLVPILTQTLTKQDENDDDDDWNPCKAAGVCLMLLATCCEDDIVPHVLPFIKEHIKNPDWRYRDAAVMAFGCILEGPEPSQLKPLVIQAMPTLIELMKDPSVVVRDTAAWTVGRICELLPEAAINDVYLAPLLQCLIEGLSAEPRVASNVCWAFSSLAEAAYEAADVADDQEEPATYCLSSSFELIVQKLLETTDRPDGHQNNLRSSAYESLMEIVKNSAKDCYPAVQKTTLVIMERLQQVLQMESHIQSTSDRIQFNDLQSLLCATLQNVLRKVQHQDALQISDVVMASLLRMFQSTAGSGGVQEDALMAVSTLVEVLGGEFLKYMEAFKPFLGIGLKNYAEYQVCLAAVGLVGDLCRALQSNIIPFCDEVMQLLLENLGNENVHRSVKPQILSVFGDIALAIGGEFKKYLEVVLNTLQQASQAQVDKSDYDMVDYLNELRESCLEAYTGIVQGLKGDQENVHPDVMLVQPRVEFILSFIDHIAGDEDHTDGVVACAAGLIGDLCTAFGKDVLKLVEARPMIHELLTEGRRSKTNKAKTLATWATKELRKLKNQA
#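 Inhibition scored from the CFP 486 nm/YFP 530 nm FRET ratio 45 min after adding 0.125 microM importin beta to 50 nM Rango biosensor preincubated 5 min with compound (room temperature, PBS with DTT, Tween-20, BSA). No-importin wells as positive control.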
# Rango release inh – inhibition of RanGTP-driven Rango-importin beta dissociation | AID 540253 | 340,000 tested, 0.071% active | Biochemical FRET Rango-importin beta, RanGTP-induced dissociation | Potency, µM (doses to about 46.1 µM), inactives show top-dose activity change, negative = inhibition; also: potency is read from the fitted curve at half-maximal effect; % of control where 0% means no effect; nearly all actives have a fitted effect of over 45% in size
#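 FRET read at 45 min, room temperature: inhibitors block the CFP/YFP signal rise when RanGTP (0.6 uM Ran, 2 mM GTP, 0.2 uM RCC1) frees Rango (0.1 uM) from importin beta (0.25 uM). Pre-read after 5 min compound exposure flags interference.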
# D3 ag – activates the human D3 dopamine receptor; D3R DiscoveRx beta-arrestin cells, luminescence, 90 min; max activation, %; AID 652048; 410,000 tested, 0.58% active; P35462; in the data active = max activation above about 30%; also: 0% is about no effect
#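 Cells at 1500/well, incubated overnight, then treated with pinned compounds (dopamine as control) for 90 min at 37 degrees C. DiscoveRx reagent added for 30 - 60 minutes at room temperature; luminescence read.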
# D3 antag – blocks the human D3 dopamine receptor. AID 652054. max response, negative = inhibition, %. P35462. 360,000 tested, 2.5% active. D3R cells, DiscoveRx beta-arrestin luminescence, antagonist mode; hits give low values; in the data active = max response below about -50%; inconclusive = no clear call, values can overlap the other calls; also: % is scaled to controls: 0 for no effect and ±100 for the full control effect
#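 Cells plated overnight at 1500 cells/well, then exposed to library compounds with dopamine controls for 90 minutes at 37 degrees C. DiscoveRx reagent added for 30–60 minutes at room temperature; luminescence read, quantitative HTS format.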
# Starred values were filed as active, the others as inactive; ? = inconclusive; / = no result shown. Unless noted, calls follow the shape of the full dose curve.
SMILES,PTAP TSG101 blk,Mm-Cpn inhibitor,Rango-impB inh,Rango release inh,D3 ag,D3 antag
O=C(CCn1nc(-c2ccc(Cl)cc2)c2ccccc2c1=O)Nc1ccc(OC(F)(F)F)cc1,/,/,/,/,-9,/
CCc1cccc(NC(=O)C2CCC(CNS(=O)(=O)c3ccc4c(c3)CCCC(=O)N4)CC2)c1 (stereo not given),/,/,/,/,6,/
CC(=O)c1ccc(OC2(C)CCN(CCOc3ccc(C)cc3)C2)cc1 (stereo not given),/,/,/,/,48*,-18
COc1ccccc1N1CCN(C(=O)c2cnn(-c3ccc(F)cc3F)c2C2CCNCC2)CC1,/,/,/,/,-14,/
COc1ccc(C(=O)N/C(=C\c2ccco2)C(=O)NCCCn2ccnc2)cc1,-11%,-5%,0%,1%,-17,-55*
CCc1ccccc1NC(=O)Cn1nnc(C(=O)Nc2ccc(C)c(F)c2)c1N,/,/,/,/,0,/
O=C(NCc1ccccc1)C1Cc2c(-c3cccc(F)c3)ccnc2O1 (stereo not given),/,/,/,/,-8,-50*
Cc1nn2c(=O)cc(COc3ccc(/C=C(\C#N)C(=O)Nc4ccccc4)cc3Cl)nc2s1,/,/,/,/,-5,/
CCN1CCc2c(sc(NC(=O)Cc3ccccc3)c2C(=O)OC)C1,-1%,1%,?,-22%,-18,-103*
O=C(CN1CCCCCC1)Nc1ccc(Br)cc1,/,0%,3%,1%,-29,-114*
COC1CCCN(C(=O)c2ccc(OC3CCN(CCc4ccccc4)CC3)cc2)C1 (stereo not given),-4%,-1%,-3%,-23%,-10,-55*
Cc1cccc(N2C(S)=C(C#N)C(=O)NC2c2cccs2)c1 (stereo not given),-5%,0%,-2%,11%,-4,-19
CC(C)(C)c1ccc(C(=O)Nc2nnc(C3=COCCO3)o2)cc1,-1%,2%,-3%,0%,-14,-71*
COc1cccc(OC)c1OCC(O)CN1CCN(c2ccccc2)CC1 (stereo not given),-6%,-1%,1%,-5%,1,-9
COc1ccc(-c2nc(CN3CCN(Cc4cccc(F)c4)CC3)c(C)o2)cc1,-6%,-3%,?,-18%,-9,-20
CC(CNC(=O)Cn1cnc2c(NCc3ccccc3)ncnc21)c1ccccc1 (stereo not given),1%,0%,3%,?,45*,5
CCN(CC)c1ccc(C(=O)NNC(=O)CCl)cc1,0%,3%,-1%,10%,-35,-126*
Cc1ccc(CN2CCN(/N=C/c3cc([N+](=O)[O-])ccc3Cl)CC2)cc1,-1%,-1%,0%,3%,-16,-61*
COc1ccc([C@H]2[C@@H]3C=CCC[C@@]3(C)C(=O)N2Cc2ccccc2)cc1Cl,-1%,1%,-4%,-8%,-21,-55*
CC1CCCCN1C/C=C/c1ccccc1[N+](=O)[O-] (stereo not given),/,-1%,1%,1%,-21,-29
O=[N+]([O-])c1ccc(S(=O)(=O)c2cccc(C(F)(F)F)c2)nc1,-2%,/,?,-25%,-33,-126*
COCCNCCCCOc1c(Cl)cc(C)cc1Br,-6%,0%,3%,1%,-4,-84*
COc1cc(C=O)ccc1OCCCOc1ccccc1C(=O)O,-2%,-1%,1%,-9%,4,-55*
OC(CNCCc1ccccc1)COc1ccc(OCC(O)CNCCc2ccccc2)cc1 (stereo not given),1%,0%,6%,11%,-20,-52*
COc1ccc(CN2CCN(C3CCSCC3)CC2CCO)c(C)c1C (stereo not given),-3%,-1%,0%,1%,-24,-64*
SMILES,PTAP TSG101 blk,Mm-Cpn inhibitor,Rango-impB inh,Rango release inh,D3 ag,D3 antag
CC1(c2nnc(-c3ccncc3)o2)CC(c2ccc(Cl)cc2)=NO1 (stereo not given),-1%,/,0%,-6%,5,17
COc1ccc(/C=N/n2c(N)nc3ccccc32)cc1OC,-6%,0%,0%,-2%,5,-1
C=CCN(c1ccc(C(=O)OC)cc1)S(=O)(=O)c1ccccc1,-1%,-2%,-1%,-5%,1,-76*
O=C1c2cccc(O)c2C(=O)c2c(O)cccc21,/,-1%,/,/,-13,/
O=[N+]([O-])c1ccc(O)c2ncccc12,-1%,-2%,?,13%,-30,-68*
COc1ccc(-n2cc(CNCCc3nc(C)cc(C)n3)c(-c3ccccc3Cl)n2)cc1,-3%,1%,-3%,-5%,-25,-85*
O=C(CC1NCCNC1=O)Nc1ccccc1F (stereo not given),/,/,/,/,-4,/
O=S1(=O)CC(N2CC=CC2)CN1Cc1cn(Cc2ccc(F)cc2)nn1 (stereo not given),/,/,/,/,-3,-52*
O=C(NC1CCN(Cc2ccccc2)CC1)C1COc2ccccc2O1 (stereo not given),-3%,?,3%,-20%,1,-78*
O=C(C1CCN(Cc2ccccc2)CC1)N1CCN(C/C=C/c2ccccc2)CC1,-3%,1%,-3%,-7%,-13,-54*
CC(CCc1ccc(O)cc1)N1CCC(Oc2ccc(C(=O)N3CCCC3)cc2)CC1 (stereo not given),-1%,-2%,2%,-11%,73*,5
COc1ccc(NC(=O)Cn2c(=O)n(Cc3nc(C)no3)c(=O)c3cc4c(cc32)OCO4)cc1OC,/,/,/,/,2,/
Cc1c(N=Cc2ccncc2)c(=O)n(-c2ccccc2)n1C,-2%,0%,1%,14%,1,2
O=C(CSc1nc2c([nH]c3ccccc32)c(=O)n1-c1ccccc1)N1CCCCC1,/,/,/,/,-9,/
COc1ccc(Br)cc1/C(C)=N/NC1=NCCN1,-3%,1%,0%,24%,-20,-52*
CC1=NC(=O)C(N=Nc2cccc(C(=O)O)c2)N1c1ccccc1 (stereo not given),-9%,-5%,0%,1%,-5,?
Cc1cc(=O)[nH]c(SCC(=O)N2CCC(Cc3ccccc3)CC2)n1,0%,0%,-1%,16%,0,3
